The full list was thinned out, with hits kept by preference.
G9a inh = qHTS Assay for Inhibitors of Histone Lysine Methyltransferase G9a. G9a H3K9 monomethylation, AlphaScreen, 2 h. Potency, µM (series often up to 102 µM), for the others: top-dose activity, negative = inhibition, most hits filed as inhibitors. 350,000 tested, 8.8% active; note: % is set by controls: 0 for no effect and ±100 for the full control effect; nearly all actives have a fitted effect of over 75% in size
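Quantitative HTS format: methyltransferase activity on a biotin-tagged H3K9 peptide is measured by AlphaScreen, using a rabbit anti-monomethyl-H3K9 antibody with streptavidin donor and anti-IgG acceptor beads. Final levels are 20 nM enzyme, 500 nM peptide, 20 uM SAM; 2 h RT.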
ALOX12 inh = Primary qHTS assay for inhibitors of human arachidonate 12S-lipoxygenase (ALOX12): Round 2; 580,000 tested, 1.1% active; Polyunsaturated fatty acid lipoxygenase ALOX12 (Homo sapiens), P18054; purified 12hLO, xylenol orange hydroperoxide absorbance; Potency, µM (titrated, usually from 108 µM), for the others: at the top dose activity change, negative = inhibition, actives largely listed as inhibitors; note: % is set by controls: 0 for no effect and ±100 for the full control effect
Target sequence (P18054 whole entry, looked up): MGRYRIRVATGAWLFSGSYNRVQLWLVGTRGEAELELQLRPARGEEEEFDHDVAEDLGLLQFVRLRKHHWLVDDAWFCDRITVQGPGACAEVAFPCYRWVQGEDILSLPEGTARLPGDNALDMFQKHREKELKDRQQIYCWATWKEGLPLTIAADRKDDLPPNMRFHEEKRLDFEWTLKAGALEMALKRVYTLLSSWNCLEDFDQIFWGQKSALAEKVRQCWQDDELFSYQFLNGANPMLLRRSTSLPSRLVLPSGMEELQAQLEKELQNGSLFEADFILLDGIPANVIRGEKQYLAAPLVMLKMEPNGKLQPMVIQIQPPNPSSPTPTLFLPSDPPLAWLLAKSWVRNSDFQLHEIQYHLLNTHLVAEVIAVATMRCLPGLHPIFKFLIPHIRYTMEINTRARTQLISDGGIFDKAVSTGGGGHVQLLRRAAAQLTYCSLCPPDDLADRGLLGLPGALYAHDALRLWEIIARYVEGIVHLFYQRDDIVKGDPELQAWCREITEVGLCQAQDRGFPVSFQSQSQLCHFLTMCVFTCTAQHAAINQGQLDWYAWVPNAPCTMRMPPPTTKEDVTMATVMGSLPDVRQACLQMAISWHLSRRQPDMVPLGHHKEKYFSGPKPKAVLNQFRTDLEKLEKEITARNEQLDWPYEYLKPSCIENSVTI
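Hydroperoxide product was detected by ferrous iron/xylenol orange as the 573 to 405 nm absorbance ratio. Arachidonic acid at 40 uM (final) was turned over for 30 min at room temperature by 150 nM human 12hLO, pH 7.0 Hepes buffer, after 15 min compound preincubation.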
VDR inh = Inhibitors of the vitamin D receptor (VDR): qHTS; 400,000 tested, 0.93% active; Vitamin D3 receptor (Homo sapiens), P11473; Potency, µM, without a hit: max response, negative = inhibition, usual class: inhibitors; AID 504847, 2011; VDR-SRC2-3 peptide fluorescence polarization, 2 h; note: % is set by controls: 0 for no effect and ±100 for the full control effect
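Compounds are added to VDR with labelled SRC2-3 coactivator peptide and held 2 h at room temperature. Inhibition of the VDR–peptide interaction is then read as a change in fluorescence polarization.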
Glioma ERSR ind = qHTS for Inducers of the Endoplasmic Reticulum Stress Response (ERSR) in Human Glioma: qHTS; 420,000 tested, 0.02% active; U87-MG GRP78 promoter luciferase reporter, 16 h; Potency, µM, for inactives: top-dose activation, actives largely listed as activators; AID 602332, 2012; note: series mostly up to about 76 µM; % of control where 0% means no effect; nearly all actives have a fitted effect of over 35% in size
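ERSR induction read as luciferase luminescence (Bright-Glo, 10 min at room temperature) in stably transfected human U87-MG glioma cells exposed to compounds for 16 h, using GRP78 as sensor.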
Sfp PPTase inh = qHTS Assay for Inhibitors of Bacillus subtilis Sfp phosphopantetheinyl transferase (PPTase); 4'-phosphopantetheinyl transferase ffp (Bacillus subtilis), Q9F4F7; Biochemical Sfp PPTase activity, qHTS; Potency, µM, without a hit: largest response in the series, negative = inhibition, most hits filed as inhibitors; 310,000 tested, 3.5% active; AID 1490, 2009;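 note: the enzyme is Sfp with the accession as filed and its product quenches rhodamine fluorescence; 0% = enzyme reaction without inhibitor and -100% = no enzyme wells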
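Buffer: 50 mM Hepes-Na pH 7.6, 10 mM MgCl2, 0.01% Nonidet P-40, 0.01% BSA. Enzyme 15 nM, pre-exposed to compound 15 min; substrates then added and fluorescence change tracked over 30 min.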
Numbers without * were called inactive; [ ] = another dose, or the depositor's remark. Calls come from the whole dose curve; as a rule, active = well fitted curve in the direction sought with a large enough effect; inconclusive = small, poorly fitted or top-dose-only effect, or another doubt; inactive = no such curve, though single readings can be large; an effect the other way counts as inactive or inconclusive. Potency is the fitted concentration of half-maximal effect.

What do the screens show for `N#Cc1ccccc1NC(=S)NC(=O)C1CCC1`?
G9a inh: 71µM*; ALOX12 inh: -10%; VDR inh: 18%; Glioma ERSR ind: -6%; Sfp PPTase inh: -9%

How did OCC1(CC2CCCCO2)CCN(C/C=C/c2ccccc2)CC1 (stereo not drawn) do in these assays?
G9a inh: 8%; ALOX12 inh: -26%; VDR inh: -15%; Glioma ERSR ind: -3%; Sfp PPTase inh: 15%

How did C/C(=N\NC(=S)NCCc1ccccc1)c1cccs1 do in these assays?
G9a inh: inconclusive; ALOX12 inh: 45µM*; VDR inh: -14%; Glioma ERSR ind: 0%; Sfp PPTase inh: 7%

How did CC(O)CN(c1ccccc1)S(=O)(=O)c1cc(C(=O)O)cc2c1CCC2 (stereo not drawn) do in these assays?
ALOX12 inh: -15%

What do the screens show for `Cc1ccc(S(=O)(=O)N2CCN(C(=O)COC(=O)CCOc3cc(C)ccc3C)CC2)c(C)c1`?
ALOX12 inh: -5%; VDR inh: -8%; Glioma ERSR ind: -1%

What do the screens show for `COc1cc(/C=C/c2cccc[n+]2C)ccc1OCC(=O)Nc1ccccc1`?
G9a inh: 45µM*; ALOX12 inh: inconclusive; VDR inh: -4%; Glioma ERSR ind: -2%; Sfp PPTase inh: -12%

How did CC(OC(=O)c1cc(-c2ccco2)nc2ccccc12)C(=O)NC(=O)NC(C)(C)C (stereo not drawn) do in these assays?
ALOX12 inh: 8.9µM*

How did COc1cccc(CN2CCNC(=O)C2CC(=O)NCCn2ccc3ccccc32)c1OC (stereo not drawn) do in these assays?
G9a inh: 40µM*; ALOX12 inh: 3%; VDR inh: 9%; Glioma ERSR ind: -3%; Sfp PPTase inh: 1%

Results for CCOc1nc2cccc(C(=O)OC(C)OC(=O)OC3CCCCC3)c2n1Cc1ccc(-c2ccccc2-c2nn[nH]n2)cc1 (stereo not drawn) ?
G9a inh: -6%[2.33 µM]; ALOX12 inh: inconclusive; VDR inh: 45µM*; Glioma ERSR ind: -4%; Sfp PPTase inh: -33%

Results for COC(=O)/C(=C/c1ccco1)NC(=O)c1ccc(Br)o1 ?
G9a inh: 45µM*; ALOX12 inh: -8%; VDR inh: 8%; Glioma ERSR ind: 0%; Sfp PPTase inh: 45µM*

Results for Cc1cc2onc([C@H]3CCCN3C(=O)N3CCOCC3)c2cc1C ?
ALOX12 inh: 9%

How did COc1ccc(-n2cccc2/C=C/[N+](=O)[O-])cc1 do in these assays?
G9a inh: 40µM*; ALOX12 inh: inconclusive; VDR inh: inconclusive; Glioma ERSR ind: -13%; Sfp PPTase inh: inconclusive

What do the screens show for `COc1cc(C(C[N+](=O)[O-])c2c(C)[nH]c3ccccc23)ccc1O` (stereo not drawn)?
G9a inh: inconclusive; ALOX12 inh: inconclusive; VDR inh: 0%; Glioma ERSR ind: -2%; Sfp PPTase inh: 1%

What do the screens show for `COc1cccc(OCCn2cccc2/C=C2/C(=N)N3OC(C)=CC3=NC2=O)c1`?
G9a inh: 18µM*; ALOX12 inh: -7%; VDR inh: 3%; Glioma ERSR ind: -3%; Sfp PPTase inh: 11%

Results for COc1ccccc1NC(=O)C(CC(C)C)N1Cc2ccccc2C1=O (stereo not drawn) ?
ALOX12 inh: 23%

How did COc1ccc(NC(=O)c2cc3ccccc3cc2O)cc1 do in these assays?
G9a inh: -44%; ALOX12 inh: 10%; VDR inh: 45µM*; Glioma ERSR ind: 7%; Sfp PPTase inh: -26%

Results for O=C1C(Cl)=C(Nc2ccc(O)cc2)C(=O)c2ccccc21 ?
G9a inh: 11µM*; ALOX12 inh: 0%; VDR inh: -16%; Glioma ERSR ind: -17%; Sfp PPTase inh: -22%

What do the screens show for `CCCCOc1ccc(C(=O)NC(=S)NCCCO)cc1Br`?
ALOX12 inh: 7.9µM*

Results for Cc1cc(-c2cccs2)n[nH]1 ?
G9a inh: 10%[12.7 µM]; ALOX12 inh: 3%; VDR inh: -9%; Glioma ERSR ind: -3%; Sfp PPTase inh: 0%

What do the screens show for `CC(Oc1ccccc1)C(=O)NCc1ccnc(N(C)C)c1` (stereo not drawn)?
ALOX12 inh: -27%

Results for O=C(/N=C1\NC(=O)C(F)(C(F)(F)F)S1)NC1CCCCC1 (stereo not drawn) ?
G9a inh: 3.2µM*; ALOX12 inh: 10µM*; VDR inh: 50µM*; Glioma ERSR ind: 4%; Sfp PPTase inh: 13µM*

Results for CC(/C=C/c1ccc(C)o1)=C\C(=O)O ?
G9a inh: 8.9µM*; ALOX12 inh: -11%; VDR inh: inconclusive; Glioma ERSR ind: -3%; Sfp PPTase inh: 10µM*

What do the screens show for `COc1ccc(C(=O)/C=C/c2cn(CC(O)CN3CCc4ccccc43)c3ccccc23)cc1` (stereo not drawn)?
G9a inh: inconclusive; ALOX12 inh: inconclusive; VDR inh: 3%; Glioma ERSR ind: -4%

How did CC1=CC(C)(C)Nc2ccc(C)cc21 do in these assays?
G9a inh: 45µM*; ALOX12 inh: inconclusive; VDR inh: 15%; Glioma ERSR ind: -2%; Sfp PPTase inh: 45µM*

Results for Cc1cc(/C=C2\NC(=S)N(C)C2=O)ccc1N1CCCC1 ?
G9a inh: 3%; ALOX12 inh: -21%; VDR inh: -19%; Glioma ERSR ind: 4%; Sfp PPTase inh: 0%

Results for O=c1c(-c2ccc3c(c2)OCCO3)coc2cc(O)cc(O)c12 ?
G9a inh: -1%[59 µM]; ALOX12 inh: inconclusive; VDR inh: -7%; Glioma ERSR ind: 3%; Sfp PPTase inh: 20µM*

Results for COc1ccc2[nH]c(=O)c(CNc3ccccc3OC)cc2c1 ?
G9a inh: 35µM*; ALOX12 inh: 0%; VDR inh: 4%; Glioma ERSR ind: -3%; Sfp PPTase inh: 16µM*

What do the screens show for `COc1ccccc1C(=O)C1CCCN(C(=O)c2ccc(Cl)cc2)C1` (stereo not drawn)?
ALOX12 inh: 4%; Glioma ERSR ind: -2%
